# Source: PubChem BioAssay (NCATS)
# Records with an inconclusive call do not appear. Values without a mark were called inactive. Calls come from the whole dose curve; as a rule, active = well fitted inhibition curve with a large enough effect; inconclusive = small, poorly fitted or top-dose-only effect; inactive = flat fitted curve, though single readings scatter.
# Molecular target: Calcium and integrin-binding protein 1 (Homo sapiens) (UniProt Q99828)
# Experiment: Primary qHTS for Identification of Calcium Integrin Binding Protein 1 (CIB1) Competitor (AID 1508620);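 note: GST tagged CIB1 binding a fluorescein labelled alphaIIb integrin peptide tracer; top concentration of the series differs between compounds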
# Details: CIB1-GST / FITC-alphaIIb peptide fluorescence polarization; series mostly up to 114 µM; activity change, negative = inhibition: at the top concentration
# How it was run: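 Fluorescence polarization competition: CIB1-GST (1 uM final) preincubated with compound 15 min at room temperature, then FITC-labeled alphaIIb peptide (100 nM final) added for another 15 min. Polarization read at Ex 480/Em 540.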
# % is set by controls: 0 for no effect and ±100 for the full control effect.
# Sequence of Calcium and integrin-binding protein 1 (Homo sapiens) (Q99828 whole entry, looked up): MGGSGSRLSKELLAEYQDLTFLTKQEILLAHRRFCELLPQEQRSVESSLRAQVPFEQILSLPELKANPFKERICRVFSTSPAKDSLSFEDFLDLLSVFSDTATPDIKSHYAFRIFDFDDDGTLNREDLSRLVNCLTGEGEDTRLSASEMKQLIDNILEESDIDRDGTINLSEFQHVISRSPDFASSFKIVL
row,Structure (SMILES),"activity change, negative = inhibition"
1,CCOC(=O)CCc1cc(F)c(S(=O)(=O)N2CCN(S(=O)(=O)c3ccc4c(c3)OCCO4)CC2)cc1F,5.87%
2,O=C1c2ccccc2C(=O)N1Cc1ccncc1,5.81%
3,CC(=O)Nc1ccc(NC(=O)c2cnn3c(C)cc(C)nc23)cc1,-3.54%
4,COc1cc(O)c(C(CC(=O)N2CCCC(C(=O)N3CCCCC3)C2)c2ccc3c(c2)OCO3)c(OC)c1 (centres undefined),-6.14% [at 228 µM]
5,Nc1ccc2c(c1)S(=O)(=O)NC2=O,-7.25%
6,COc1ccc(C2Nc3ccccc3C(=O)N2CCO)cc1COc1ccc(NC(C)=O)cc1 (centres undefined),5.2%
7,CC1=C(C(=O)c2ccccc2)C(c2ccccc2Cl)N=C(Nc2nc3ccccc3o2)N1 (centres undefined),12.8%
8,Cn1nnnc1Sc1ncnc2scc(-c3ccccc3Br)c12,2.41%
9,CCOc1ccc(C(=O)Oc2ccc(-c3nc4ccccc4[nH]3)cc2)cc1[N+](=O)[O-],2.62%
10,O=C(NCCc1nc2ccccc2n1CCOc1ccc(Cl)cc1)C1CCCCC1,16.5%
11,O=C(Cc1ccc(Cl)c(Cl)c1)Nc1ccc([S+](=O)([O-])Nc2ncn[nH]2)cc1,-10.3%
12,Oc1ccc(CNc2ccc(C(F)(F)F)cc2Cl)c2cccnc12,-2.74%
13,CC(=O)Nc1ccccc1NC(=O)c1cnn2c(C)cc(C)nc12,0.0809%
14,O=C1CCCC2=C1C(c1[nH]ncc1Cl)N=C(Nc1nc3cc([S+](=O)([O-])N4CCOCC4)ccc3o1)N2 (centres undefined),-6.32%
15,CC(=O)Nc1sc2c(c1-c1ccc(C(F)(F)F)cc1)CCNC2,3.18%
16,N#Cc1cccc(OC2=NS(=O)(=O)c3ccccc32)c1,2.21%
17,NC(=O)C1CCN(c2cc(-c3ccc4c(c3)OCCCO4)ncn2)CC1,1.3%
18,COc1ccc(NC(=O)CN(C)C(=O)c2cc3c(s2)CCC3)cc1,0.74%
19,Cc1cc(NS(=O)(=O)c2ccc(C(=O)NCc3ccc(Cl)c(Cl)c3)cc2)no1,-17.7%
20,O=C(OCC#CCSc1nnc(-c2cccc3ncccc23)o1)c1ccc(F)cc1,4.08%

row,Structure (SMILES),"activity change, negative = inhibition"
1,Cc1ccc(NS(=O)(=O)c2ccc3c(c2)n(C)c(=O)n3C)cc1C,-2.61%
2,S=P(c1ccccc1)(c1ccccc1)c1c[n+](C/C=C/c2ccccc2)c2ccccn12,-1.4%
3,COc1ccc(CN(Cc2ccccc2)C(=O)c2ccccc2O)cc1,2.91%
4,COc1cccc(C2N=C(Nc3nc4ccccc4o3)NC3=C2C(=O)CCC3)c1 (centres undefined),-13.4%
5,COc1cccc(NC(=O)C(OC(=O)CNC(=O)c2ccccc2)c2ccccc2)c1 (centres undefined),-0.934%
6,O=C(O)c1ccc(-n2cccc2/C=C2\SC(=O)N(Cc3ccccc3Cl)C2=O)cc1,7.91%
7,O=C(O)c1ccccc1OC1=NS(=O)(=O)c2ccccc21,1.4%
8,Oc1ccc(CNc2cccnc2)c2cccnc12,4.29%
9,O=c1[nH]c2ccc(S(=O)(=O)N3CCN(S(=O)(=O)c4ccc5c(c4)OCCO5)CC3)cc2[nH]c1=O,1.62%
10,O=S(=O)(NCCNS(=O)(=O)c1c(F)cccc1F)c1ccc2c(c1)OCCO2,-2.51%
11,Cc1ccc(-c2cnn(CC(=O)N(C)C(C)c3ccco3)c(=O)c2)cc1 (centres undefined),-2.61%
12,O=C(Nc1ccccc1)C1CCN(c2nc(-c3ccc(Br)cc3)cs2)CC1,2.44%
13,O=C(Nc1ccc(F)c(C(F)(F)F)c1)Nc1nnc(-c2ccncc2)o1,-1.46%
14,Cc1cc(-c2ccccc2)nc2c(C(=O)Nc3ccc4c(c3)CCC4)cnn12,1.99%
15,CC1=C(C(=O)NC2CCCCC2)C(c2ccccc2Br)N=C(Nc2nc3ccccc3o2)N1 (centres undefined),27.1%
16,CCOC(=O)C1CCN(c2nc(-c3ccc(Br)cc3)cs2)CC1,-0.614%
17,Cc1ccc(S(=O)(=O)N2CCN(c3nc(-c4ccco4)nc4ccccc34)CC2)cc1,1.71%
18,Cc1ccccc1N(C)C1=N[S+](=O)([O-])c2ccccc21,-6.57%
19,CCOc1ccccc1-c1nnc2n1N=C(c1cc(OC)cc(OC)c1)CS2,-1.16%
